These results are taken from publication PMC12529666, “Dysregulation of AGO2-miRNA dynamics underlies the AGO2-associated Lessel–Kreienkamp syndrome”.

B1: ACACTCCA (ssRNA)
RNA 1: GAGUUCUACAGUCCGACGAUCCCAACACACUCCACACCUGGAAUUCUCGGGUGCCAA
RNA 2: UGGAGUGUGACAAUGGUGUUUG
DNA 1: GATCGTCGGACTGTAGAACTC
DNA 2: TTGGCACCCGAGAATTCCA
modifications: constant regions annealed to DNA blockers; guide miR-122 5' phosphate
B2: GTACTTCA (ssRNA)
RNA 1: GAGUUCUACAGUCCGACGAUCCCAACGUACUUCACACCUGGAAUUCUCGGGUGCCAA
RNA 2: UGGAGUGUGACAAUGGUGUUUG
DNA 1: GATCGTCGGACTGTAGAACTC
DNA 2: TTGGCACCCGAGAATTCCA
modifications: constant regions annealed to DNA blockers; guide miR-122 5' phosphate
B3: ATGCTCCA (ssRNA)
RNA 1: GAGUUCUACAGUCCGACGAUCCCAACAUGCUCCACACCUGGAAUUCUCGGGUGCCAA
RNA 2: UGGAGUGUGACAAUGGUGUUUG
DNA 1: GATCGTCGGACTGTAGAACTC
DNA 2: TTGGCACCCGAGAATTCCA
modifications: constant regions annealed to DNA blockers; guide miR-122 5' phosphate
B4: ACACCTCA (ssRNA)
RNA 1: GAGUUCUACAGUCCGACGAUCCCAACACACCUCACACCUGGAAUUCUCGGGUGCCAA
RNA 2: UGGAGUGUGACAAUGGUGUUUG
DNA 1: GATCGTCGGACTGTAGAACTC
DNA 2: TTGGCACCCGAGAATTCCA
modifications: constant regions annealed to DNA blockers; guide miR-122 5' phosphate
B5: ACATCTCA (ssRNA)
RNA 1: GAGUUCUACAGUCCGACGAUCCCAACACAUCUCACACCUGGAAUUCUCGGGUGCCAA
RNA 2: UGGAGUGUGACAAUGGUGUUUG
DNA 1: GATCGTCGGACTGTAGAACTC
DNA 2: TTGGCACCCGAGAATTCCA
modifications: constant regions annealed to DNA blockers; guide miR-122 5' phosphate
B6: ACATTCCA (ssRNA)
RNA 1: GAGUUCUACAGUCCGACGAUCCCAACACAUUCCACACCUGGAAUUCUCGGGUGCCAA
RNA 2: UGGAGUGUGACAAUGGUGUUUG
DNA 1: GATCGTCGGACTGTAGAACTC
DNA 2: TTGGCACCCGAGAATTCCA
modifications: constant regions annealed to DNA blockers; guide miR-122 5' phosphate
B7: GCGTCCTA (ssRNA)
RNA 1: GAGUUCUACAGUCCGACGAUCCCAACGCGUCCUACACCUGGAAUUCUCGGGUGCCAA
RNA 2: UGGAGUGUGACAAUGGUGUUUG
DNA 1: GATCGTCGGACTGTAGAACTC
DNA 2: TTGGCACCCGAGAATTCCA
modifications: constant regions annealed to DNA blockers; guide miR-122 5' phosphate
B8: ACATCCTA (ssRNA)
RNA 1: GAGUUCUACAGUCCGACGAUCCCAACACAUCCUACACCUGGAAUUCUCGGGUGCCAA
RNA 2: UGGAGUGUGACAAUGGUGUUUG
DNA 1: GATCGTCGGACTGTAGAACTC
DNA 2: TTGGCACCCGAGAATTCCA
modifications: constant regions annealed to DNA blockers; guide miR-122 5' phosphate
B9: ACACTCTA (ssRNA)
RNA 1: GAGUUCUACAGUCCGACGAUCCCAACACACUCUACACCUGGAAUUCUCGGGUGCCAA
RNA 2: UGGAGUGUGACAAUGGUGUUUG
DNA 1: GATCGTCGGACTGTAGAACTC
DNA 2: TTGGCACCCGAGAATTCCA
modifications: constant regions annealed to DNA blockers; guide miR-122 5' phosphate
B10: GTACTCCA (ssRNA)
RNA 1: GAGUUCUACAGUCCGACGAUCCCAACGUACUCCACACCUGGAAUUCUCGGGUGCCAA
RNA 2: UGGAGUGUGACAAUGGUGUUUG
DNA 1: GATCGTCGGACTGTAGAACTC
DNA 2: TTGGCACCCGAGAATTCCA
modifications: constant regions annealed to DNA blockers; guide miR-122 5' phosphate

Chain of AGO2 WT (phosphosite mutant background) (Q9UKV8 whole entry S387D/S824A/S828D/S831D/S834A): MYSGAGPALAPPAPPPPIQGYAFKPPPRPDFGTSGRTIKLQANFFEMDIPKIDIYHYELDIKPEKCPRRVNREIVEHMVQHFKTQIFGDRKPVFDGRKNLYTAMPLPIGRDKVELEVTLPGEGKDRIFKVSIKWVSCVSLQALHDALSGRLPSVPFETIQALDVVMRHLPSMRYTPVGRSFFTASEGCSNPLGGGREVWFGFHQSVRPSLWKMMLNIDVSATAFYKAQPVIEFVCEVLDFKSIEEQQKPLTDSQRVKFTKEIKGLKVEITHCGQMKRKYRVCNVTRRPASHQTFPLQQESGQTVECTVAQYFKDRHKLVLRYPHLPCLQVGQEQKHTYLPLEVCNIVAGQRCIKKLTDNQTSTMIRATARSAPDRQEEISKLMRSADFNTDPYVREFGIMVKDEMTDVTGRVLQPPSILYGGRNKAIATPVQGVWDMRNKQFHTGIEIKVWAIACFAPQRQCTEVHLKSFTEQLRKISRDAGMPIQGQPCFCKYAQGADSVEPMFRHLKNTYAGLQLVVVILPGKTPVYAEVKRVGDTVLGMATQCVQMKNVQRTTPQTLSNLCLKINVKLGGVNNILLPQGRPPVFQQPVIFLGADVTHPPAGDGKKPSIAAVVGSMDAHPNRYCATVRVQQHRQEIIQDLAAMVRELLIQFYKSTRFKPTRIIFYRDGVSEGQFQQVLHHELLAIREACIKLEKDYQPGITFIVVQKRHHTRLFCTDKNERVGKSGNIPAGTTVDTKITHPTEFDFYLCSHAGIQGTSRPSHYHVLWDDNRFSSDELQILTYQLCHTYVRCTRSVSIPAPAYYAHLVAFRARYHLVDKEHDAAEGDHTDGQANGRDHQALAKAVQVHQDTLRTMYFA
Chain of AGO2 L192P (Q9UKV8 whole entry L192P/S387D/S824A/S828D/S831D/S834A): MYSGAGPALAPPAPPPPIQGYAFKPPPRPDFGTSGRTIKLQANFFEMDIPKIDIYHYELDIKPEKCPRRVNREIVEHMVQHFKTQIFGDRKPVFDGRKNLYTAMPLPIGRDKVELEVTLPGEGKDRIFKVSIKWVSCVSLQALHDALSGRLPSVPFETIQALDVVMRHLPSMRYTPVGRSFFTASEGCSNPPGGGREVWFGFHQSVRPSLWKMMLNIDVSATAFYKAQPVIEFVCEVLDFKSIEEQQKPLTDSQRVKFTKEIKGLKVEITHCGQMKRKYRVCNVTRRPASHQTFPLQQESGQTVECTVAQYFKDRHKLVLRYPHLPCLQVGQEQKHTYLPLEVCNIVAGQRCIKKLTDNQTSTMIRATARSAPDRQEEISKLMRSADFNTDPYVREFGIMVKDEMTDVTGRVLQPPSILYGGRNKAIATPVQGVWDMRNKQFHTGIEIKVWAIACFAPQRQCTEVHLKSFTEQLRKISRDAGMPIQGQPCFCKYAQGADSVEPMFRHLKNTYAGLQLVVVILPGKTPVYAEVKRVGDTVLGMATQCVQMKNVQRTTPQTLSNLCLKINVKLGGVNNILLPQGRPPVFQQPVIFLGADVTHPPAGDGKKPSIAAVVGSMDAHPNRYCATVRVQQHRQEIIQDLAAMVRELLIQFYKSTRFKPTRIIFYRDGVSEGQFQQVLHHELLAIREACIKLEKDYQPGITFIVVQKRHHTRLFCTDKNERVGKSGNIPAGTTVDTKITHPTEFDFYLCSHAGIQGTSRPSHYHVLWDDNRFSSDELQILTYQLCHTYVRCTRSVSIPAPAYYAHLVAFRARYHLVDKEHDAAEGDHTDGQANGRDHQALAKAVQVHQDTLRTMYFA
Chain of AGO2 T357M (Q9UKV8 whole entry T357M/S387D/S824A/S828D/S831D/S834A): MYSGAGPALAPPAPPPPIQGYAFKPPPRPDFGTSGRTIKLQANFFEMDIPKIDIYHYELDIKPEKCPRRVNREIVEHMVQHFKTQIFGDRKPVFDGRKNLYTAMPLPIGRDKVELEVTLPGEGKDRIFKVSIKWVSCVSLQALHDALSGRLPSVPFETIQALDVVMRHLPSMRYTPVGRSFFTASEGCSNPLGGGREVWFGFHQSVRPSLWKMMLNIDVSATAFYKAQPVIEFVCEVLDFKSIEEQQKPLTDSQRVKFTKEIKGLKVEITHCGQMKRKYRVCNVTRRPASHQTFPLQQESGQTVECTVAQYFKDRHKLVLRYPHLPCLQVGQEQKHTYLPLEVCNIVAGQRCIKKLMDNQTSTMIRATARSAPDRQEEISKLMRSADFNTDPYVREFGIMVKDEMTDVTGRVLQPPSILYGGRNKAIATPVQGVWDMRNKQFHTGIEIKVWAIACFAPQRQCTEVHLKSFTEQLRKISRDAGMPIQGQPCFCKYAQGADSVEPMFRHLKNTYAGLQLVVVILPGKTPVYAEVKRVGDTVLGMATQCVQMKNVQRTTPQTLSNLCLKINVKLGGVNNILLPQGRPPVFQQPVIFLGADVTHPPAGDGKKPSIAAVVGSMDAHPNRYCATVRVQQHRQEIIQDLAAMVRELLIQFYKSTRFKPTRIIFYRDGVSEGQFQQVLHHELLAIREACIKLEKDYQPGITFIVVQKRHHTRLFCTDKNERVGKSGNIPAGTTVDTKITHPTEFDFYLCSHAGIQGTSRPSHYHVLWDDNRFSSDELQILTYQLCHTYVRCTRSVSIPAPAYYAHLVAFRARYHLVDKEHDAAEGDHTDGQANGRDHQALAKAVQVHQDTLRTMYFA

For the first experiment, the target named is AGO2 WT (phosphosite mutant background) (Homo sapiens, UniProt Q9UKV8 1-859, S387D;S824A;S828D;S831D;S834A). As to the kind of experiment: RNA Bind-n-Seq (nitrocellulose filter binding and sequencing); miR-122 guide loaded in AGO2; 60 min incubation; 30 mM Tris pH 8.0, 100 mM potassium acetate, 2 mM magnesium acetate, 0.5 mM TCEP, 0.005% NP-40, 0.01 mg/ml yeast tRNA; 3 nM AGO2-miR-122, 100 nM RNA library; 60; high values mean tight binding. As to conditions: protein: recombinant; tags: His6 (N-terminal, pFastBac HTA). The gist of the method:
(§1)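 His-tagged AGO2 was expressed in Sf9 insect cells by baculovirus, loaded with a synthetic guide RNA, and purified by Ni-NTA and a biotinylated capture oligo. Bound RNA was extracted, reverse-transcribed, barcode-amplified and Illumina-sequenced. Fold enrichment is each sequence's read fraction divided by its input-library read fraction.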
Regarding B1, the binding signal is 229 fold enrichment over input.
The same measure, in the same setting: the same measure for B2: 0.125 fold enrichment over input; for B3: 0.416 fold enrichment over input; for B4: 0.251 fold enrichment over input.
Still for that read-out and setting: the same measure for B5: 0.206 fold enrichment over input; for B6: 0.267 fold enrichment over input.
On to B7, for which the binding signal is 0.123 fold enrichment over input.
The same measure, in the same setting: the same measure for B8: 0.139 fold enrichment over input.
The same measure, in the same setting: under B9 stands 0.587 fold enrichment over input.
Still for that read-out and setting: under B10 stands 0.714 fold enrichment over input.

The next experiment concerns the target AGO2 L192P (Homo sapiens, UniProt Q9UKV8 1-859, L192P;S387D;S824A;S828D;S831D;S834A). The description is as above. The conditions noted are these: protein: recombinant; tags: His6 (N-terminal, pFastBac HTA). The gist of the method:
as §1
Consider B1, for which the binding signal was 102 fold enrichment over input.
Same read-out and setting: under B2 stands 0.53 fold enrichment over input; under B3, 3.01 fold enrichment over input; under B4, 1.13 fold enrichment over input.
As to B5, the binding signal is 0.924 fold enrichment over input.
Still for that read-out and setting: the same measure for B6: 1.03 fold enrichment over input; for B7: 0.489 fold enrichment over input.
As for B8, the binding signal is 0.451 fold enrichment over input.
The same measure, in the same setting: under B9 stands 0.74 fold enrichment over input; under B10, 1.62 fold enrichment over input.

The target in the next experiment is AGO2 A367P (Homo sapiens, UniProt Q9UKV8 1-859, A367P;S387D;S824A;S828D;S831D;S834A). The experiment is described as above. As to conditions: protein: recombinant; tags: His6 (N-terminal, pFastBac HTA). The gist of the method: as §1
Chain of AGO2 A367P (Q9UKV8 whole entry A367P/S387D/S824A/S828D/S831D/S834A): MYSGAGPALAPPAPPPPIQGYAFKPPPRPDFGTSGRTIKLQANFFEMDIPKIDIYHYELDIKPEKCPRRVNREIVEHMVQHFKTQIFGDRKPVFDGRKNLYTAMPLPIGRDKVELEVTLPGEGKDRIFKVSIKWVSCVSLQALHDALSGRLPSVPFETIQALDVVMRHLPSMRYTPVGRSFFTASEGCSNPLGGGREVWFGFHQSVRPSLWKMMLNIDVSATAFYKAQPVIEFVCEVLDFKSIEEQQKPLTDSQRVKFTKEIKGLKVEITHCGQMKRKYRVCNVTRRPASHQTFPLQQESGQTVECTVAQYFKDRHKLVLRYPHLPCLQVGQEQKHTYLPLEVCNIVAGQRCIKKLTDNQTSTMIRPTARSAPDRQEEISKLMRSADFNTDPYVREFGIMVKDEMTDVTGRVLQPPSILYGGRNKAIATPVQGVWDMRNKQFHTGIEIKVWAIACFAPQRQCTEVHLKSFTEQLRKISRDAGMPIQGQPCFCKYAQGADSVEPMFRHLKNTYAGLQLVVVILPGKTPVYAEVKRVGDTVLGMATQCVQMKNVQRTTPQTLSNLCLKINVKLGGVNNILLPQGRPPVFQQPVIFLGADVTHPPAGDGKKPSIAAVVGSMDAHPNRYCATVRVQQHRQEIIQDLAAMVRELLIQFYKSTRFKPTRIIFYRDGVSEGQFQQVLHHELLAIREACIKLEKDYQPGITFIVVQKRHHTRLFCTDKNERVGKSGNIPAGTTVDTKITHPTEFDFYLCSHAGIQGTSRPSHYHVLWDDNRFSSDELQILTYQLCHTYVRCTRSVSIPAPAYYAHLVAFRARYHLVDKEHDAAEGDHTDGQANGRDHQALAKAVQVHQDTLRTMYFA
For the molecule B1, the binding signal was 155 fold enrichment over input.
Still for that read-out and setting: under B2 stands 0.347 fold enrichment over input; under B3, 2.6 fold enrichment over input.
The same measure, in the same setting: the same measure for B4: 0.835 fold enrichment over input; for B5: 0.613 fold enrichment over input; for B6: 0.711 fold enrichment over input.
Same read-out and setting: under B7 stands 0.195 fold enrichment over input.
On to B8, for which the binding signal is 0.212 fold enrichment over input.
The same measure, in the same setting: under B9 stands 0.661 fold enrichment over input.
Same read-out and setting: the same measure for B10: 3.12 fold enrichment over input.

In the next experiment the target is AGO2 T357M (Homo sapiens, UniProt Q9UKV8 1-859, T357M;S387D;S824A;S828D;S831D;S834A). The description is as above. The conditions noted are these: protein: recombinant; tags: His6 (N-terminal, pFastBac HTA). In short, it runs like this:
as §1
For the molecule B1, the binding signal is 154 fold enrichment over input.
On to B2, for which the binding signal is 0.645 fold enrichment over input.
The same measure, in the same setting: under B3 stands 0.765 fold enrichment over input.
Still for that read-out and setting: the same measure for B4: 0.737 fold enrichment over input; for B5: 0.57 fold enrichment over input; for B6: 0.738 fold enrichment over input.
As to B7, the binding signal is 0.72 fold enrichment over input.
On the same count and under the same terms, under B8 stands 0.632 fold enrichment over input.
On the same count and under the same terms, the same measure for B9: 0.72 fold enrichment over input.
The same measure, in the same setting: under B10 stands 0.965 fold enrichment over input.

The target in the next experiment is AGO2 F182del (Homo sapiens, UniProt Q9UKV8 1-859, S387D;S824A;S828D;S831D;S834A;del182-182). The experiment is described as above. The conditions noted are these: protein: recombinant; tags: His6 (N-terminal, pFastBac HTA). In short, it runs like this: as §1
Chain of AGO2 F182del (Q9UKV8 other isoform, or with tags, fused parts or gaps S387D;S824A;S828D;S831D;S834A;del182-182): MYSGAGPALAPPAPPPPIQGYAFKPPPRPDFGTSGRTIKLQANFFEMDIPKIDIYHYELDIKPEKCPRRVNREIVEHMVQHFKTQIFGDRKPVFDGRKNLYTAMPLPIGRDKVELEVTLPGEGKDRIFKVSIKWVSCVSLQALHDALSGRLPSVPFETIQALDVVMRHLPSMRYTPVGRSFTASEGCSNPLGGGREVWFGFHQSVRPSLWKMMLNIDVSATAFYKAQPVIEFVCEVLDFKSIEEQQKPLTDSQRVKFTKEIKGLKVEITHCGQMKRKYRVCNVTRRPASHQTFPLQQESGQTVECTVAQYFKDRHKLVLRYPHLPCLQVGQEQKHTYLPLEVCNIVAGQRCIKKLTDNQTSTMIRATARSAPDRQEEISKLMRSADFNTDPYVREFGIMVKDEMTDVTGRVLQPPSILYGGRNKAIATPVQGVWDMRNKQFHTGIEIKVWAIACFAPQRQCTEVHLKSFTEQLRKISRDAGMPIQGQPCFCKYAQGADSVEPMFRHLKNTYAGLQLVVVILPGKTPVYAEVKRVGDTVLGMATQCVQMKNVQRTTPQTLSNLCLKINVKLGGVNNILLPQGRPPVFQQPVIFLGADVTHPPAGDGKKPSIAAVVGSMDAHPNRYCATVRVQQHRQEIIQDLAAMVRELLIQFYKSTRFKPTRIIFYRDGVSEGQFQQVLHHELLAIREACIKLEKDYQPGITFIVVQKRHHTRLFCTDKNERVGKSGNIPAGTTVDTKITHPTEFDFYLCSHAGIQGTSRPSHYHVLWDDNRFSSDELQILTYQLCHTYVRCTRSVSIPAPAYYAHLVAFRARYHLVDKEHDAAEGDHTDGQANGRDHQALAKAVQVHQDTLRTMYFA
Regarding B1, the binding signal is 116 fold enrichment over input.
On the same count and under the same terms, under B2 stands 0.936 fold enrichment over input; under B3, 2.78 fold enrichment over input; under B4, 4.6 fold enrichment over input.
The same measure, in the same setting: under B5 stands 2.74 fold enrichment over input; under B6, 2.93 fold enrichment over input.
The same measure, in the same setting: the same measure for B8: 0.299 fold enrichment over input; for B9: 1.96 fold enrichment over input; for B10: 4.41 fold enrichment over input.
